From PubChem BioAssay
ELG1 genotoxic = qHTS screen for small molecules that induce genotoxicity in human embryonic kidney (HEK293T) cells expressing luciferase-tagged ELG1; Potency, µM (titrated, usually from 46 µM), actives largely listed as activators; HEK293T ELG1-luciferase reporter, luminescence, 16 h; 330,000 tested, 1.3% active; note: nearly all actives have a fitted effect of over 60% in size
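Genotoxicity was scored as increased ELG1-luciferase reporter signal, measured by ONE-Glo luminescence (30 min, room temperature). Compound or vehicle exposure of the HEK293T reporter cells lasted 16 hr at 37°C.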
SMN2 splice enh = qHTS Assay for Enhancers of SMN2 Splice Variant Expression | AID 1458, 2008 | HEK293 SMN2-luciferase splicing reporter, luminescence, 30-36 h | Potency, µM (series often up to 46.1 µM), usual class: activators | 210,000 tested, 2.8% active; note: nearly all actives have a fitted effect of over 55% in size
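HEK293 cells carry an SMN2 minigene-luciferase reporter in which exon 7 inclusion puts luciferase in frame. Cells were seeded at 2000 cells/well, attached for 10-12 hours, then exposed to compounds for 30-36 hours at 37C before ONE-Glo luminescence.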
Rab9 promoter act = qHTS Assay for Rab9 Promoter Activators | 320,000 tested, 2.8% active | Huh7 Rab9 promoter-luciferase reporter, luminescence, 24 h | Potency, µM (top dose mostly 9.22 µM), actives largely listed as activators | AID 485297, 2010; note: nearly all actives have a fitted effect of over 60% in size
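Huh7 reporter line, Rab9 promoter upstream of luciferase. Compound exposure 24 h at 37 °C in reduced-serum medium with 10% FBS. Read-out: luminescence.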
uPA generation = qHTS for Inhibitors of Cell Surface uPA Generation. cell surface uPA generation assay, qHTS. 330,000 tested, 0.31% active. AID 540303, 2011. Potency, µM (top dose mostly 38.3 µM), most hits filed as inhibitors; active = well fitted inhibition curve with a large enough effect; inconclusive = small, poorly fitted or top-dose-only effect; inactive = no such curve, though single readings can be large or run the other way; tested in mouse RAW 264.7 cells; note: nearly all actives have a fitted effect of over 55% in size
FLuc counter = qHTS profiling assay for firefly luciferase inhibitor/activator using purifed enzyme and Km concentrations of substrates (counterscreen for miR-21 project); purified FLuc, Km substrates, luminescence inhibition; Luciferin 4-monooxygenase (Photinus pyralis), P08659; Potency, µM (doses to about 57.5 µM), actives largely listed as inhibitors; AID 588342, 2011; 360,000 tested, 6.9% active; note: nearly all actives have a fitted effect of over 55% in size
Target sequence (P08659 whole entry, looked up): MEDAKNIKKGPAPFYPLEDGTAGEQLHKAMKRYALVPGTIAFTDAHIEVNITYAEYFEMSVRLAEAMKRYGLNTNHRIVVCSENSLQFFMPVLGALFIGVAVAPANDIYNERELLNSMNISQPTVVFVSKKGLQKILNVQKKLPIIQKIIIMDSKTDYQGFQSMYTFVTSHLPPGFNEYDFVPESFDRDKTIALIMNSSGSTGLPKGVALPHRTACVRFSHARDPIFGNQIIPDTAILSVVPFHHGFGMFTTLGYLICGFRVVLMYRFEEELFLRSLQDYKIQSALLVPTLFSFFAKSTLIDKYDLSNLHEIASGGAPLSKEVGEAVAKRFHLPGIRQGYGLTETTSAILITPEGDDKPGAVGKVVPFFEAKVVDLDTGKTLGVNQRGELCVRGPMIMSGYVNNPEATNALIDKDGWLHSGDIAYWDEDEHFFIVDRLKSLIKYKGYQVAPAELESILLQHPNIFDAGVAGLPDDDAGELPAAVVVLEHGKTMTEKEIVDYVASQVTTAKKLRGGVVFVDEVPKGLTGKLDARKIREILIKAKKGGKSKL
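Purified P. pyralis luciferase, 10 nM final, with Km-level 10 uM D-luciferin and 10 uM ATP in 50 mM Tris acetate pH 7.5, 10 mM Mg acetate, 0.01% Tween-20, 0.05% BSA; 6-point qHTS titration about 60 µM downward; luminescence read.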
NPC1 prom act = qHTS Assay for NPC1 Promoter Activators | AID 485313, 2010 | 320,000 tested, 2.4% active | Potency, µM (titrated, usually from 9.22 µM), actives largely listed as activators | Huh7 NPC1 promoter luciferase reporter, 24 h; note: nearly all actives have a fitted effect of over 60% in size
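Huh7 reporter cells (NPC1 promoter driving luciferase) are dosed with compound for 24 h at 37 °C, 5% CO2; luciferase detection reagent is then added and luminescence measured after 10 min at ambient temperature.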
Hits are given with their value; n = inactive; u = inconclusive; x = no result given; [ ] = dose if it differs, or a comment. Rows were chosen to be rich in hits. Some 7.3% of all compounds tested hit in one or more screens of this group. Unless noted, calls come from the whole dose curve; as a rule, active = well fitted curve in the direction sought with a large enough effect; inconclusive = small, poorly fitted or top-dose-only effect, or another doubt; inactive = no such curve, though single readings can be large; an effect the other way counts as inactive or inconclusive.

SMILES	ELG1 genotoxic	SMN2 splice enh	Rab9 promoter act	uPA generation	FLuc counter	NPC1 prom act
CCn1nnc(NC(=O)c2cccnc2)n1	n	n	n	n	n	n
Cc1scc(C(=O)NNC(=O)CCC(=O)O)c1C	n	x	n	n	n	n
CCOC(=O)c1cc2c(=O)n3ccccc3nc2n(C(C)C)c1=NC(=O)C(C)(C)Oc1ccc(Cl)cc1	x	n	x	x	n	x
O=C(NN=C1CCCC1)c1ccc(Cl)cc1	n	x	n	n	n	n
CN1CCN(Cc2nc(N)nc(Nc3ccc4c(c3)OCCO4)n2)CC1	u	n	3.98µM	n	u	3.55µM
CCc1ccccc1NC(=O)Cn1c(=O)n(CCCS(=O)(=O)C2CCCCC2)c(=O)c2ccccc21	x	n	x	x	n	x
CCOC(=O)c1c(C)[nH]c(C(=O)Nc2ccc(C)c(Cl)c2)c1C	u	11.2µM	3.98µM	x	2.39µM	2µM
Cc1oc(S(=O)(=O)N2CCCC2)cc1C(=O)Nc1ccccc1	n	x	n	n	n	n
COc1ccccc1Nc1nc(N)nc(-c2oc3ccccc3c2C)n1	n	n	n	n	n	n
COC(CNC(=O)CNC(=S)N(Cc1ccccc1)Cc1cccnc1)OC	n	n	n	n	n	n
O=C1C(Cl)=C(N2CCN(Cc3ccccc3)CC2)C(=O)N1Cc1ccccc1	n	n	n	n	n	n
CCc1ccc(NC(=O)Nc2ccccc2OCc2cc(=O)n3ccccc3n2)cc1	x	x	x	x	0.21µM	x
COCCNC(=O)c1cc(-c2cccc(OC)c2)on1	u	11µM	3.2µM	n	12µM	3.5µM
O=C(O)c1cccc(Nc2c3ccccc3nc3ccccc23)c1	n	x	n	n	n	n
Cc1cccc(C(C)Nc2ccc([N+](=O)[O-])cn2)c1 (stereo not drawn)	n	n	n	n	n	n
N#Cc1c(N2C(=O)Nc3ccccc3N2O)sc2c1CCCCCC2	n	n	n	n	u	n
NC(N)=Nc1nc(C2COc3ccccc3O2)cs1 (stereo not drawn)	u	4.47µM	1.26µM	n	3.38µM	1.58µM
COc1ccc(-c2cc(C(=O)Nc3cccc(C(C)=O)c3)no2)cc1	n	n	n[1.84 µM]	x	u	n
O=C(O)c1ccc(NC(=S)NC(=O)c2ccc(-c3ccccc3)cc2)cc1	n	n	u	n	6.01µM	n
Cc1ccc(-c2ccc(SCC(=O)NC3CCCCC3)nn2)cc1	n	x	n	u	2.7µM	u
c1ccc2cc(Sc3ncnc4c3oc3ccccc34)ccc2c1	n	n	u	n	17µM	u
CCOc1ccc(NC(=O)Cn2cnc3sc(C)c(S(=O)(=O)N4CCN(c5ccccc5OC)CC4)c3c2=O)cc1	x	n	x	x	n	x
c1ccc(Nc2nnc(-c3cccc4ccccc34)o2)cc1	u	x	u	n	2.13µM	n
COc1cccc(-c2nc(CS(=O)(=O)c3ccccc3)no2)c1	u	11µM	3.2µM	n	12µM	2.8µM
COc1ccc(-n2nc([N+](=O)[O-])c(=NCCc3ccc(C)cc3)n2O)cc1	n	x	u	n	n	u
SMILES	ELG1 genotoxic	SMN2 splice enh	Rab9 promoter act	uPA generation	FLuc counter	NPC1 prom act
COc1ccc(OC)c(CCNC(=O)c2ccc3c(c2)N(Cc2ccc(C)cc2)CCS3)c1	x	n	x	x	n	x
CC(C)OCCCNC(=O)c1c2c(nc3ccccc13)C(=O)N(C1CCCCC1)C2	x	x	x	x	n	x
CNC(=O)NC(=O)Cn1cnc2sc(-c3ccccc3)cc2c1=O	n	x	n	n	n	n
O=C(Nc1ccsc1C(=O)O)c1cccc(Oc2ccccc2)c1	u	x	0.89µM	n	0.76µM	1.8µM
CCOc1ccc(-c2cccc(NS(=O)(=O)c3ccccc3[N+](=O)[O-])c2)nn1	n	x	n	n	n	n
O=C(O)Cc1ccc(OCc2ccc(Cl)nc2)cc1	n	n	n	n	15.1µM	n
c1ccc2cc(OCc3nc4ccccc4[nH]3)ccc2c1	u	2.8µM	2µM	u	1.9µM	2.2µM
COCCCn1c(SCC(=O)NC2CCCCC2)nc2ccccc2c1=O	n	x	n	n	n	n
Cc1sc(NC(=O)c2ccc(Br)s2)c(C(N)=O)c1C	u	10µM	u	x	1.69µM	u
CC1CCN(C(=O)CSc2nnc3c(n2)[nH]c2ccc(F)cc23)CC1	n	x	n	n	n	n
Cc1cc(F)ccc1NC(=O)C1CCC(CNS(=O)(=O)c2ccc3c(c2)CCCC(=O)N3)CC1 (stereo not drawn)	x	x	x	x	n	x
COc1cccc(C(=O)c2sc(NC(C)C)nc2N)c1	n	20µM	n	n	n	n
C[C@H]1Cc2c(-c3ccccc3)nc3c(c2CO1)CN(C(=O)NCc1ccco1)CC3	x	n[9.22 µM]	x	x	x	x
COc1cccc(-c2nnc(-c3ccc(C(F)(F)F)cc3)o2)c1OC	u	17.8µM	u	n	7.57µM	n
CN(C)c1ccc(NC(=O)Cn2c(SCc3ccccc3F)nc3cccnc32)cc1	x	x	x	x	n	x
COc1cc(C(=O)N/N=C/c2ccc(OC(=O)c3ccccc3Cl)c(OC)c2)ccc1O	n	x	n	n	u	n
O=c1c2cc([N+](=O)[O-])cc([N+](=O)[O-])c2[nH]n1-c1ccccc1	n	x	n	n	11µM	n
CCC(C)C(=O)Nc1nnc(-c2cccs2)s1 (stereo not drawn)	u	n	3.55µM	n	u	u
COC(=O)c1sccc1S(=O)(=O)N(CC(=O)NCc1ccc(F)cc1)c1ccccc1	x	x	x	x	n	x
COCCN1Cc2c(sc(C)c2C)N(C(=O)c2ccccc2)C1	n	n	n	n	19µM	u
CC(=O)Nc1ccc(/C=C/c2nc(-c3ccccc3O)n(-c3ccccc3)n2)cc1	x	n	x	x	n	x
CCCCOc1ccc(C(=O)NCCc2cccs2)cc1	u	12.6µM	1.78µM	x	7.57µM	3.98µM
CCOc1ccc(N2C(=O)S/C(=C\c3cccn3C)C2=O)cc1	n	u	n	n	n	n
O=C(CSc1nc2ccccc2[nH]1)c1ccco1	u	u	4µM	n	17µM	u
CC1=C(C(=O)NCc2ccccc2F)C2(CCCCC2)OC1=O	x	x	x	x	n	x
SMILES	ELG1 genotoxic	SMN2 splice enh	Rab9 promoter act	uPA generation	FLuc counter	NPC1 prom act
O=C(CCN1C(=O)c2cccc3cccc(c23)C1=O)NC1CCS(=O)(=O)C1 (stereo not drawn)	n	x	n	n	u	n
COc1cc(OC)c(OC)cc1/C=N/NC(=O)c1ccc2nc[nH]c2c1	n	x	n	n	11µM	n
O=C(CSc1nc2cc(Cl)ccc2o1)c1cccs1	u	n	n	n	19µM	n
O=C(O)c1cc(N/N=C/C(Cl)=C/c2ccccc2)ccc1Cl	u	0.891µM	u	n	0.107µM	u
COc1ccccc1Oc1ccc2c(c1)C(=O)N(c1ccccc1)C2=O	n	n	n	n	9.5µM	n
O=c1c2c(nc3n1CCCCC3)sc1c(O)c(Br)ccc12	2.3µM	16µM	2.8µM	x	2.7µM	4µM
Oc1ccc(-c2nccc(-c3ccccn3)n2)cc1	u	x	u	n	17µM	u
COc1ccc2oc(C(=O)Nc3nc4ccc(S(C)(=O)=O)cc4s3)c(C)c2c1	n	x	n	n	u	n
